# Several values for one entry are separate records, joined by “and”; a condition that tells them apart may be missing. Identical values can stand only once. Records with an inconclusive call do not appear. The source holds several records for some structures; these can differ, active in one and inactive in another. Activity calls are given as the source filed them. Calls come from the whole dose curve; as a rule, active = well fitted curve in the direction sought with a large enough effect in the repeat runs; inconclusive = weak or mixed curves; inactive = no such curve, though single readings can be large; an effect the other way counts as inactive or inconclusive.
# System: not listed separately
# Experiment: qHTS assay to identify small molecule antagonists of the androgen receptor (AR) signaling pathway using the MDA cell line - cell viability counter screen (AID 743041; note: nearly all actives have a fitted effect of over 45% in size)
# Details: MDA-kb2 viability, CellTiter-Fluor, 16 h, cells co-treated with R1881 androgen agonist; series mostly up to 70.3 µM; viability change, negative = cytotoxic: at the top concentration
# Method in brief: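 Using the breast carcinoma line MDA-kb2 AR-luc, test chemicals were co-incubated with R1881 for 16 h; CellTiter-Fluor reagent, added at 15.5 h, provided a fluorescence measure of live cells.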
# % is set by controls: 0 for no effect and ±100 for the full control effect; potency is the fitted concentration of half-maximal effect.
Structure (SMILES),"viability change, negative = cytotoxic",Potency
CCCCCC/C=C\CCCCCCCC(=O)O,-0.754% (inactive),–
Cc1cccc2cccnc12,1.21% (inactive),–
CC(C)(C)C1CCC(=O)CC1,-8.28% (inactive),–
CCO[C@@H]1O[C@H](C(COCc2ccccc2)OCc2ccccc2)[C@H](OCc2ccccc2)[C@H]1O (some centres not stated),25.4% [at 32.5 µM] (inactive),–
Oc1ccccc1O,–,inactive
CCCC[P+](C)(CCCC)CCCC,-8.08% [at 95 µM] (inactive),–
COc1cc(S(=O)(=O)O)c(C)cc1N=Nc1c(O)ccc2cc(S(=O)(=O)O)ccc12,–,24.3 µM (active)
O=[N+]([O-])c1ccc(O)cc1C(F)(F)F,–,61.1 µM (active)
CC[N+](CC)(CC)CCOc1ccc(/C=C/c2ccccc2)cc1,–,29.8 µM (active)
C=CC(=O)OCCOC(=O)C=C,8.95% (inactive),–
CCC(CC)(CC(=O)Nc1cccc(/C=C/c2nc(C3CCC3)cs2)c1)C(=O)O,9.03% (inactive),–
C=Cc1ccccc1C=C,-0.467% [at 260 µM] (inactive),–
CCCCCC(C)OC(=O)COc1ccc(Cl)c2cccnc12 (configuration not stated),-2.56% (inactive),–
[Cl][Pt-2]([Cl])([Cl])[Cl],-1.31% [at 95 µM] (inactive),–
O=c1c(O)c(-c2ccc(O)cc2O)oc2cc(O)cc(O)c12,-12.4% (inactive),–
COC(=O)Nc1nc2ccc(C(=O)c3ccccc3)cc2[nH]1,-3.32% [at 32.5 µM] (inactive),–
Sc1nc2ccccc2s1,1.44% (inactive),–
Clc1nnc(Cl)c2ccccc12,4.63% (inactive),–
Cc1cc(C)c(/C=C2\C(=O)Nc3ccccc32)[nH]1,2.66% (inactive),–
CC1(C)CCC[C@]2(C)[C@H]3CC(=O)O[C@]3(C)CC[C@@H]12,-7.03% (inactive),–
COC1=C(OC)C(=O)C(CCCCCCCCCCO)=C(C)C1=O,-2.07% (inactive),–
Cc1c2ccccc2c(C)c2c1ccc1ccccc12,–,61.1 µM (active)
CCN(CC)c1ccc2c(-c3ccc(S(=O)(=O)O)cc3S(=O)(=O)[O-])c3ccc(=[N+](CC)CC)cc-3oc2c1,–,11.2 µM (active)
S=c1nccc[nH]1,-0.439% (inactive),–
Cc1cccc(C(=O)O)c1O,8.82% (inactive),–
CC[C@H](C)COC(=O)/C=C/c1ccc(N=Cc2ccc(OC)cc2)cc1,-0.36% (inactive),–

# Molecular target: Androgen receptor (Homo sapiens) (UniProt P10275)
# Experiment: qHTS assay to identify small molecule antagonists of the androgen receptor (AR) signaling pathway using the MDA cell line (AID 743042; note: nearly all actives have a fitted effect of over 55% in size)
# Details: MDA-kb2 AR-luc, MMTV luciferase, R1881 antagonist, 16 h; series mostly up to 70.3 µM; activity change, negative = inhibition: at the top concentration
# Method in brief: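 Antagonist mode: compounds plus R1881 agonist added to MDA-kb2 AR-luc cells, incubated 16 h at 37C. Luciferase reporter luminescence quantified, with multiplexed CellTiter-Fluor readout for cell viability.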
# Chain of Androgen receptor (Homo sapiens) (P10275 whole entry, looked up): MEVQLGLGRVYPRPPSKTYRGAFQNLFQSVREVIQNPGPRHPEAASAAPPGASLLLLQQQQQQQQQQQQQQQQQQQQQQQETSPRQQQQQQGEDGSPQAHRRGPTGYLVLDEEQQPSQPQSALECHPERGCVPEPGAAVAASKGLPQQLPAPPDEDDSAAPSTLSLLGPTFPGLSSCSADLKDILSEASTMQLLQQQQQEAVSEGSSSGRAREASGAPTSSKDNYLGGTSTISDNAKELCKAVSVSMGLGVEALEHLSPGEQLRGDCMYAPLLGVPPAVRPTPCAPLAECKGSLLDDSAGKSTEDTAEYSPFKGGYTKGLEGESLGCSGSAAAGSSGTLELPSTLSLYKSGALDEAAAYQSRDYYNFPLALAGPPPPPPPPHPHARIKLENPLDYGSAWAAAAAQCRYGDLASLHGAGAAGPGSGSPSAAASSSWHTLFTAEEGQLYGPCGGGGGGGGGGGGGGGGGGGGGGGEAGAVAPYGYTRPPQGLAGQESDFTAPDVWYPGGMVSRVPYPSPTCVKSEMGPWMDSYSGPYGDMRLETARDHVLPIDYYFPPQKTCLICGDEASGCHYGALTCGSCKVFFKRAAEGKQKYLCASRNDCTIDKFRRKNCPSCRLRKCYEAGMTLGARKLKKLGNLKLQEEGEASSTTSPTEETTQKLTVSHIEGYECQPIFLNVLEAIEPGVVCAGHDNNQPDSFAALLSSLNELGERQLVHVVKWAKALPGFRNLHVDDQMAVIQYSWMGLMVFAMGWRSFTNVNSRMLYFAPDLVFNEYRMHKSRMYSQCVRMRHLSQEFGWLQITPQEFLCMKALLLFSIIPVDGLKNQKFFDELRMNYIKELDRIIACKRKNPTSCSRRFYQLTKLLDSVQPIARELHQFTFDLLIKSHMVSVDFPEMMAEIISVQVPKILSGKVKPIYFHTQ
Structure (SMILES),"activity change, negative = inhibition",Potency
C=CC(=O)OCCOC(=O)C=C,3.77% (inactive),–
CC(C)=CCC1=C(O)c2ccccc2C(=O)C1=O,-9.13% (inactive),–
COC(=O)Nc1nc2ccc(C(=O)c3ccccc3)cc2[nH]1,22.3% [at 32.5 µM] (inactive),–
Cc1cc(C)c(/C=C2\C(=O)Nc3ccccc32)[nH]1,-12.7% (inactive),–
COC1=C(OC)C(=O)C(CCCCCCCCCCO)=C(C)C1=O,-28.8% (inactive),–
Cc1c2ccccc2c(C)c2c1ccc1ccccc12,–,inactive and 30.6 µM (active)

# — PubChem BioAssay (Tox21)
